This note sets out measurements from paper PMC5869772, “Quantitative profiling of BATF family proteins/JUNB/IRF hetero-trimers using Spec-seq”.

In this experiment the target is T1, BATF3;JUNB (human;human, UniProt Q9NR55;P17275 1-127;148-347, |).
T1 sequence 1: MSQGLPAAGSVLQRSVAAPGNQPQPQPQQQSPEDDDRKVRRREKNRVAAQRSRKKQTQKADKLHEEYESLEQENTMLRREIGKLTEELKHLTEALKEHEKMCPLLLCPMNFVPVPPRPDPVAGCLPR
T1 sequence 2: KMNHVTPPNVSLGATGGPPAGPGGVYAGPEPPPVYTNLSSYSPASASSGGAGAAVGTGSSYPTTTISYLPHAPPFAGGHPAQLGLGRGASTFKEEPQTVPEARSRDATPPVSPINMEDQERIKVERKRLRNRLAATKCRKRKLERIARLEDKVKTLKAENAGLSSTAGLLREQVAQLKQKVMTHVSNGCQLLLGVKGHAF
Briefly: Spec-seq (EMSA and sequencing of bound and unbound bands); 100 nM BATFx-JUNB, 1 uM dsDNA library, 50 mM K acetate, 20 mM Tris-acetate, 10 mM Mg acetate, 100 ug/ml BSA, pH 7.9, 10% glycerol, 30 min on ice; native 9% PAGE at 4 C; low values mean tight binding. As to conditions: protein: recombinant;recombinant; tags: N-terminal mCherry-TEV, cleaved off;C-terminal 6His; copies: 1;1; dsDNA, one strand shown. The method in brief: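 The protein, at 100 nM, was incubated with 1 μM double-stranded degenerate DNA library for 30 min on ice in NEB Cutsmart buffer with 10% glycerol, then resolved by native 9% PAGE at 4 °C. Excised bound and unbound bands were PCR-barcoded and Illumina-sequenced, and each sequence's relative binding energy in kT is −ln of its bound/unbound read-count ratio.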
“GATAGTCTCATTTTCACCCCGTGAAATGAGTCACTTGTTCCATTACAGTATCTGT”: the binding signal was -1.03 kT.
Consider “GATAGTCTCATTTTCACCCCGTGAAAATCAGTCATTGTTCCATTACAGTATCTGT”, for which the binding signal is -0.272 kT.
In the case of “GATAGTCTCATTTTCACCCCGTGAAATTAAGTCATTGTTCCATTACAGTATCTGT” it was -0.719 kT; in that of “GATAGTCTCATTTTCACCCCGTGAAATGACTCAGTTGTTCCATTACAGTATCTGT”, -0.697 kT.
In the case of “GATAGTCTCATTTTCACCCCGTGAAAGTGAGTCATTGTTCCATTACAGTATCTGT” it was -1.65 kT; in that of “GATAGTCTCATTTTCACCCCGTGAAATGAGTCTTTTGTTCCATTACAGTATCTGT”, 0.768 kT.
“GATAGTCTCATTTTCACCCCGTGAAAAGACTCATTTGTTCCATTACAGTATCTGT”: the binding signal is 0.446 kT.
Consider “GATAGTCTCATTTTCACCCCGTGAAAGGGAGTCATTGTTCCATTACAGTATCTGT”, for which the binding signal stood at 0.287 kT.
“GATAGTCTCATTTTCACCCCGTGAAATTCAGTCATTGTTCCATTACAGTATCTGT”: the binding signal is -0.0636 kT.
With “GATAGTCTCATTTTCACCCCGTGAAATGAGTTATTTGTTCCATTACAGTATCTGT”, the binding signal was determined as 0.54 kT.
For the sequence “GATAGTCTCATTTTCACCCCGTGAAATGAGTCGGTTGTTCCATTACAGTATCTGT”, the binding signal turned out to be 0.619 kT.
With “GATAGTCTCATTTTCACCCCGTGAAATGAGTTAATTGTTCCATTACAGTATCTGT”, the binding signal was 0.279 kT.
In the case of “GATAGTCTCATTTTCACCCCGTGAAATGAGTAACTTGTTCCATTACAGTATCTGT” it was 0.295 kT.
In the case of “GATAGTCTCATTTTCACCCCGTGAAATGACCCAATTGTTCCATTACAGTATCTGT”, the binding signal is 0.601 kT.
In the case of “GATAGTCTCATTTTCACCCCGTGAAAATGTGTCATTGTTCCATTACAGTATCTGT” it was -0.757 kT; in that of “GATAGTCTCATTTTCACCCCGTGAAATTAGTCATTTGTTCCATTACAGTATCTGT”, -1.19 kT; in that of “GATAGTCTCATTTTCACCCCGTGAAATGACTCGGTTGTTCCATTACAGTATCTGT”, 0.398 kT.
To “GATAGTCTCATTTTCACCCCGTGAAAATAAGTCATTGTTCCATTACAGTATCTGT” belongs -0.395 kT.
Regarding “GATAGTCTCATTTTCACCCCGTGAAATGACTCTCTTGTTCCATTACAGTATCTGT”, the binding signal is 0.694 kT.
In the case of “GATAGTCTCATTTTCACCCCGTGAAATGGGTCATTTGTTCCATTACAGTATCTGT” it was 0.458 kT; in that of “GATAGTCTCATTTTCACCCCGTGAAATGGAGTCATTGTTCCATTACAGTATCTGT”, -0.305 kT; in that of “GATAGTCTCATTTTCACCCCGTGAAATGAGTGAATTGTTCCATTACAGTATCTGT”, 0.58 kT.
In the case of “GATAGTCTCATTTTCACCCCGTGAAATGACTAACTTGTTCCATTACAGTATCTGT”, the binding signal came to 0.0773 kT.
On to “GATAGTCTCATTTTCACCCCGTGAAATGACTCCCTTGTTCCATTACAGTATCTGT”, for which the binding signal was 0.785 kT.
Turning to “GATAGTCTCATTTTCACCCCGTGAAACTGAGTCATTGTTCCATTACAGTATCTGT”, the binding signal was -1.63 kT.
To “GATAGTCTCATTTTCACCCCGTGAAATGACGCCATTGTTCCATTACAGTATCTGT” belongs -0.802 kT; to “GATAGTCTCATTTTCACCCCGTGAAATGAGACAATTGTTCCATTACAGTATCTGT”, 0.853 kT; to “GATAGTCTCATTTTCACCCCGTGAAATGACTCCGTTGTTCCATTACAGTATCTGT”, 0.582 kT.
Take “GATAGTCTCATTTTCACCCCGTGAAACTGCGTCATTGTTCCATTACAGTATCTGT”: the binding signal was -0.774 kT.
In the case of “GATAGTCTCATTTTCACCCCGTGAAATTGGGTCATTGTTCCATTACAGTATCTGT” it was -0.0123 kT; in that of “GATAGTCTCATTTTCACCCCGTGAAATGACTCTATTGTTCCATTACAGTATCTGT”, 0.236 kT.
In the case of “GATAGTCTCATTTTCACCCCGTGAAATGAGTCAGTTGTTCCATTACAGTATCTGT” it was -0.715 kT; in that of “GATAGTCTCATTTTCACCCCGTGAAATGACTCCATTGTTCCATTACAGTATCTGT”, 0.168 kT.
